Among the data in PubChem BioAssay AID1220 (Sanford-Burnham Center for Chemical Genomics, 2008) are inhibition values, retold here.

As a reminder, the inhibition is the drop in the measured response relative to a control, in per cent.

About 1,300 (0.68%) of roughly 190,000 compounds were called active. No stated cut-off is given here; in the data, active means inhibition above about 50%; inactive means the rest. The full list was thinned out, with actives kept by preference.

This assay deals with Mannose-6-phosphate isomerase (Homo sapiens) (UniProt P34949). Briefly: human PMI inhibitors, high substrate, primary screen, biochemical, fluorescence intensity, high mannose 6-phosphate (AID 1220). The following applies: recombinant PMI enzyme, coupled fluorescence intensity; at 20 µM; active compounds read high.
Chain of Mannose-6-phosphate isomerase (Homo sapiens) (P34949 whole entry, looked up): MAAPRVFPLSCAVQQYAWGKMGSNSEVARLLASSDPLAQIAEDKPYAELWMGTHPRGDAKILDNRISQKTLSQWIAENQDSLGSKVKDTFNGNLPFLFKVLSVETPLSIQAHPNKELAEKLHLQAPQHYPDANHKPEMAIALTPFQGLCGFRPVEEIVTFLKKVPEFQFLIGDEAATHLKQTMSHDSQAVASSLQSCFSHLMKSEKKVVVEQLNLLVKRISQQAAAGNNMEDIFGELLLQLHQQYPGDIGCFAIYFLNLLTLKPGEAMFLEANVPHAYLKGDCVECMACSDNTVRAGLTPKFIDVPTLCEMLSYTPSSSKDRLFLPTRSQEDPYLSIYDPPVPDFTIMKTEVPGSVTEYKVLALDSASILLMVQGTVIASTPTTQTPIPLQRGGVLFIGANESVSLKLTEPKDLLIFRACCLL
For the molecule `COc1ccc(NS(=O)(=O)c2cc(NC(=O)Cn3cnc4c3c(=O)n(C)c(=O)n4C)ccc2C)cc1`, the inhibition was 8.9% (inactive).

As to `COc1ccc(C(=O)NCc2nnc(SCC(=O)Nc3cccc(F)c3)o2)cc1`, the inhibition is -10.6% (inactive).

As to `COc1ccccc1OC(C)c1nnc(SCC(=O)Nc2c(C)n(C)n(-c3ccccc3)c2=O)n1-c1ccccc1` (stereo unspecified), the inhibition is 6.4% (inactive).

For the molecule `O=S(=O)(c1ccc2c(c1)oc1ccccc12)N1CCOCC1`, the inhibition was 3.7% (inactive).

Take `Cc1ccc(-c2nc(C)sc2CC(=O)OCC(=O)Nc2cccc([N+](=O)[O-])c2)cc1`: the inhibition is -5.6% (inactive).

As to `COc1ccc(CN2CCN(c3ccccn3)CC2)c(OC)c1`, the inhibition is -6.3% (inactive).

For `CC(=O)c1ccc(NC(=O)Nc2ccc([N+](=O)[O-])cc2)cc1`, the inhibition was -0.1% (inactive).

With `CC(C)c1ccc(C2=C(O)c3ccccc3C(=O)C2=O)cc1`, the inhibition was 22.2% (inactive).

As to `CCC(=O)Nc1ccc(N2CCN(S(C)(=O)=O)CC2)cc1`, the inhibition was 3.4% (inactive).

Regarding `CCn1c(/C=N/c2nc3ccccc3n2C)nc2ccccc21`, the inhibition was 33.8% (inactive).

On to `CCN=c1sc(C(=O)OC)cc(=O)n1CC`, for which the inhibition was 3.7% (inactive).

On to `Cc1cc(C)nc(N/N=C/c2cccc3ccccc23)n1`, for which the inhibition was -14.6% (inactive).

Regarding `Cc1c(NC(=O)CN2c3cccc4cccc(c34)S2(=O)=O)c(=O)n(-c2ccccc2)n1C`, the inhibition is 5% (inactive).

Turning to `CC(C)OC(=O)CN1C(=O)S/C(=C/c2ccc(N3CCCCC3)o2)C1=O`, the inhibition was 25% (inactive).

Consider `COC(=O)COc1ccc(S(=O)(=O)N2CCN(c3ccccc3)CC2)cc1`, for which the inhibition is -8.3% (inactive).

`C=CC[n+]1c(/C=C2\C=Cc3cc(C)ccc3N2CC)ccc2ccccc21`: the inhibition is 9% (inactive).

For the molecule `COc1ccc(C=O)cc1COc1ccccc1F`, the inhibition was 8.1% (inactive).

As to `Cc1cccc(NC2SC(=O)NC2=O)c1` (stereo unspecified), the inhibition is 0.9% (inactive).

Turning to `COc1cc(C2CC(=O)NC3=C2C(=O)CC(C)(C)C3)cc(OC)c1O` (stereo unspecified), the inhibition is 54.4% (active).

Turning to `O=C(COC(=O)Cc1ccccc1[N+](=O)[O-])NCC1CCCCC1`, the inhibition was -5.7% (inactive).

In the case of `CCOc1ccccc1N1CC(C(=O)Nc2ccc3c(c2)OCCO3)CC1=O` (stereo unspecified), the inhibition is 1.4% (inactive).

Regarding `Cc1ccc(C)c(NC(=O)CSc2n[nH]c(-c3ccncc3)n2)c1`, the inhibition is 4.4% (inactive).

As to `COc1ccc(NCc2nnc(SCC(=O)Nc3ccc(OC)cc3)n2C)cc1`, the inhibition is -0.9% (inactive).

For `CC1(C)CC(=O)C2=C(C1)Nc1ccccc1NC2c1cccnc1` (stereo unspecified), the inhibition is -11.6% (inactive).

As for `NC(=S)Nc1cc2ccccc2c2ccccc12`, the inhibition is 65.4% (active).

With `FC(F)(F)c1cc(-c2cccs2)nc2nc(N3CCOCC3)sc12`, the inhibition is -4.4% (inactive).

In the case of `O=C1C(Cl)=C(NCC2CCCO2)C(=O)N1c1ccccc1` (stereo unspecified), the inhibition was 2.7% (inactive).

Turning to `CN1C(=S)N(c2ccccc2)C(=O)/C1=C/c1ccco1`, the inhibition was -16.2% (inactive).

Turning to `Cc1ccc(N=c2ssnc2Cl)cc1`, the inhibition was 49.8% (inactive).

Consider `O=C(N/N=C\c1ccc(-c2ccc([N+](=O)[O-])cc2)o1)C1COc2ccccc2O1` (stereo unspecified), for which the inhibition was -8.4% (inactive).

As to `CNC(=S)N(Cc1ccco1)Cc1cc2cc3c(cc2[nH]c1=O)OCCO3`, the inhibition was 52.2% (active).

Take `O=C(O)CCc1ccc(-c2cccs2)n1CCc1ccccc1`: the inhibition is 3.8% (inactive).

For the molecule `CS(=O)(=O)N(CC(=O)N1CCOCC1)c1ccc2c(c1)OCO2`, the inhibition was 1.8% (inactive).

In the case of `COc1cc2c(cc1NC(=O)CSc1ccccn1)oc1ccccc12`, the inhibition is 4.8% (inactive).

As to `O=C(O)c1[nH]c2ccccc2c1C=NCc1ccccc1Cl`, the inhibition is -5% (inactive).

As for `Cc1cc(-c2ccco2)n(CC(=O)O)n1`, the inhibition is -2.6% (inactive).

As for `Nc1ccc(-c2ccc(N)c([N+](=O)[O-])c2)cc1[N+](=O)[O-]`, the inhibition was -2.3% (inactive).

With `Cc1ccc(S(=O)(=O)c2c(N)n(NC(=O)c3ccco3)c3nc4ccccc4nc23)cc1`, the inhibition was -41.3% (inactive).

`c1cncc(-c2cccnc2)c1`: the inhibition is -2.8% (inactive).

As to `COCCOCCn1c(CCCO)nc2ccccc21`, the inhibition was -2.6% (inactive).

For `Cc1cc(NC(=O)COc2ccccc2C)no1`, the inhibition was -5.2% (inactive).

`CCOc1ccc(NC(=O)c2ccccc2O)cc1`: the inhibition is -0.8% (inactive).

For the molecule `CC(=O)c1ccc(-c2cccs2)s1`, the inhibition is 0.2% (inactive).

On to `CC(=O)NCC(=O)OCC(=O)Nc1ccc(C(C)=O)cc1`, for which the inhibition is -8.8% (inactive).

On to `CCOC(=O)Cc1csc(NC(=O)CSc2nnc(Cc3csc(N)n3)n2C)n1`, for which the inhibition was 14.4% (inactive).

As for `O=C(Cn1c2c(sc1=O)C1c3ccccc3OCC1CS2)Nc1ccc(Cl)cc1` (stereo unspecified), the inhibition is 8.7% (inactive).

`Cc1ccc(NC(=S)N(Cc2ccco2)C2CCN(C(C)C)CC2)cc1`: the inhibition was -8.2% (inactive).

For `Nc1nc2c(Cl)ccc(Cl)c2s1`, the inhibition was 8% (inactive).

As for `Cc1ccc(NC(=S)Nc2ccc3nc(-c4ccccn4)c(-c4ccccn4)nc3c2)cc1C`, the inhibition is 63.1% (active).

`O=C(CN1CCSCC1)N/N=C/c1ccc(F)c(F)c1`: the inhibition was -7.6% (inactive).

As for `CCN(CC)c1ccc(/C=N/N2CCN(Cc3cccc4ccccc34)CC2)c(O)c1`, the inhibition is 30.7% (inactive).

`CCC(=O)N(C1=C(NC)C(=O)c2ccccc2C1=O)C(C)C`: the inhibition is 62.3% (active).

Take `Cc1ccc(-n2nnnc2Sc2nc([N+](=O)[O-])nn2C)cc1`: the inhibition is 18.5% (inactive).

As to `COc1ccc(OC/C(O)=C(\C#N)c2nc3ccccc3[nH]2)cc1`, the inhibition was 1.2% (inactive).

Consider `CC1=C(C(=O)Nc2ccccc2)C(c2ccccc2[N+](=O)[O-])NC(=O)N1` (stereo unspecified), for which the inhibition was 53.3% (active).

Regarding `CN1C(=O)c2cccc3c(S(=O)(=O)NCc4ccco4)ccc1c23`, the inhibition was 1.8% (inactive).

In the case of `CCOC(=O)c1c(C)oc2c1cc(O)c1ccccc12`, the inhibition was 54.3% (active).

Regarding `CCOc1cc(/C=C2\C(=O)N(Cc3ccc(C)cc3)C(C)=C2C(=O)OC)ccc1O`, the inhibition was 53.3% (active).

With `COCCn1c(N)c(C(=O)OCc2ccccc2)c2nc3ccccc3nc21`, the inhibition is 49.4% (inactive).

Turning to `Nc1ccc(N2CCOCC2)c2nonc12`, the inhibition is 57% (active).

For `Cc1nnc(N/N=C/c2c(Cl)cccc2Cl)n1N`, the inhibition was 32.3% (inactive).

For `COc1cccc2c(=O)c3cccc(N)c3[nH]c12`, the inhibition is 65.6% (active).

As for `CC1CCCC(NC(=O)COC(=O)CSc2ccc3ccccc3c2)C1C` (stereo unspecified), the inhibition was 7.7% (inactive).

With `CCCc1ccc(C#N)c(SC2CC(=O)N(c3ccc(OC)cc3)C2=O)n1` (stereo unspecified), the inhibition is 40.6% (inactive).

In the case of `CC(C)CCC(C)N=Cc1c(O)n(Cc2ccccc2)c(=O)c2ccccc12` (stereo unspecified), the inhibition was 6.3% (inactive).

`Cc1cc(C)nc(-n2nc(C)cc2NC(=O)CN2CCCC(C)C2)n1` (stereo unspecified): the inhibition is 4.4% (inactive).

Consider `COC(=O)c1oc2ccccc2c1NC(=O)CN1CCCC1`, for which the inhibition was 6.8% (inactive).

Turning to `Cc1cccc[n+]1C1C(c2ccc([N+](=O)[O-])cc2)C(C#N)=C(C(=C=[N-])C#N)NC1(O)C1CC1` (stereo unspecified), the inhibition is 15.2% (inactive).

Regarding `O=C(CNC(=S)N(CCCN1CCOCC1)Cc1cccs1)N1CCOCC1`, the inhibition was -1.9% (inactive).

As to `COc1ccc(-n2c3nc4ccccc4nc3c3c(=N)oc(C)nc32)cc1`, the inhibition was 55.9% (active).

As for `COc1cc(C2CC(=O)N3CN(Cc4ccccc4)CSC3=C2C#N)ccc1OCc1ccccc1` (stereo unspecified), the inhibition is 66.3% (active).

For `CCOC(=O)N1CCC(NS(=O)(=O)c2ccc3c(c2)oc(=O)n3C)CC1`, the inhibition was 12.9% (inactive).

On to `COc1cc(NC2=CC(=O)CC(C)(C)C2)cc(OC)c1OC`, for which the inhibition is 9.2% (inactive).

As to `CCN(C(=O)c1ccc(NC(C)=O)cc1)c1ccccc1C`, the inhibition is -3% (inactive).

On to `Cn1c(=O)cc(-c2ccccc2)c2ccccc21`, for which the inhibition is 0.3% (inactive).

Turning to `COc1cc2c(C(=O)N3CCN(C)CC3)c(C)oc2cc1Br`, the inhibition was 11.7% (inactive).

In the case of `CN(C)c1ccc(C(=O)c2ccc(N(C)C)c(N)c2)cc1N`, the inhibition is 23.2% (inactive).

As to `Cc1ccc2nc(N3CCOCC3)c(C=O)c(=O)n2c1`, the inhibition was 2.9% (inactive).

Regarding `COc1ccc(N/C=C\C(=O)c2ccc(C)cc2)cc1OC`, the inhibition is 18.6% (inactive).

For `CCOC(=O)c1c(CC(C)C)csc1N`, the inhibition was 34.4% (inactive).

Take `COc1cccc(OCC(=O)NNC(=S)Nc2ccc(Cl)cc2Cl)c1`: the inhibition was 3.7% (inactive).

Regarding `CC(=O)N(C)C1=C(N2CCOCC2)C(=O)c2ccccc2C1=O`, the inhibition is 33.1% (inactive).

With `C=C1c2ccccc2NC(=S)N1Cc1ccc2c(c1)OCO2`, the inhibition is -15.3% (inactive).

Take `CC(C)C(=O)NC(c1cccs1)c1cc([N+](=O)[O-])c2cccnc2c1O` (stereo unspecified): the inhibition was 46.5% (inactive).

For the molecule `O=C(Cn1nc(C(F)(F)F)c2c1CCC2)NCc1ccc(Cl)cc1`, the inhibition is -8.7% (inactive).

For the molecule `CC(C)CC1(C)NC(=O)N(CC(=O)NC(=O)Nc2ccc3c(c2)OCCO3)C1=O` (stereo unspecified), the inhibition was 7% (inactive).

On to `CCCC1CCC(=NNC(=O)OC(C)(C)C)CC1` (stereo unspecified), for which the inhibition was 2.1% (inactive).

Take `CCc1cc(C(=O)N2CCCC(CCC(=O)NCc3cccc(OC)c3)C2)no1` (stereo unspecified): the inhibition was -5.8% (inactive).

Regarding `Cc1c(C(=O)OC2CCCC2)[nH]c2c1C(=O)CC(c1ccco1)C2` (stereo unspecified), the inhibition is 23.1% (inactive).

For `COc1ccc(/C=N/NC(=O)Cn2c(Cc3ccc(OC)c(OC)c3)nc3ccccc32)cc1OC`, the inhibition is 5.5% (inactive).

On to `COc1ccc(/C=N/NC(=O)c2nn(-c3ccccc3)c(=O)c3c(N)scc23)cc1`, for which the inhibition is 52.4% (active).

As for `N#C/C(=C/c1ccc(-c2ccccc2[N+](=O)[O-])o1)C(N)=O`, the inhibition is 51.9% (active).

On to `COc1ccc(CCNC(=O)CS(=O)(=O)c2cn(CC(=O)N3CCCC3)c3ccccc23)cc1OC`, for which the inhibition was 46.9% (inactive).

For `O=C(CCNC(=O)c1ccccc1)Oc1ccc([N+](=O)[O-])cc1`, the inhibition is -10.4% (inactive).

With `O=C(CSc1nnnn1CCCO)Nc1ccc2c(c1)OCO2`, the inhibition is -12.3% (inactive).

Consider `COc1ccc(N=Cc2oc3ccc4ccccc4c3c2O)cc1`, for which the inhibition is 13.8% (inactive).
